Measured values published in PubChem BioAssay AID1985 (Southern Research Specialized Biocontainment Screening …, 2009).
Among all 2,300 compounds or so, about 1,000 (43%) were called active. How the calls were made is not given here. The set was probably picked from earlier hits. The list shows a part of the results. Measured potencies and affinities stand elsewhere.

Experiment: PhoP regulon inhibitor project modified counter assay, GFP fluorescence readout, dose response (AID 1985)
Conditions: S. Typhi, 4 h; series mostly up to 150 µM

SMILES | outcome
CCN(CC)S(=O)(=O)c1cc(NC(=O)C2Cc3ccccc3C(=O)O2)ccc1C (configuration not stated) | inactive
Cc1c(C(=O)O)sc(=S)n1-c1ccc(Cl)cc1 | inactive
O=C1c2ccc3c4c(ccc(c24)C(=O)N1c1cccc(O)c1)C(=O)N(c1cccc(O)c1)C3=O | inactive
O=C1CSC(=S)N1c1cccnc1 | inactive
Cc1cccc(N2C(=O)CS/C2=N\NC(=O)c2ccc(Br)cc2)c1C | inactive
Cc1nn(C)c(C)c1NC(=O)c1ccc(S(=O)(=O)N(C)C)cc1 | inactive
COc1ccc(CCNC(=O)Cn2c(=O)n(CC3CCCO3)c(=O)c3ccccc32)cc1OC (configuration not stated) | inactive
O=C(Nc1ccc(F)cc1)c1ccc2snnc2c1 | inactive
O=C(CSCc1ccccc1)Nc1cccc(C(=O)Nc2ccc(C(=O)O)cc2)c1 | inactive
CC(C)[C@@H](C(=O)NC1CCCC1)N1C(=O)N2CCc3c([nH]c4ccccc34)[C@@]2(C)C1=O | inactive
[O-][n+]1onc2c1CCc1[nH]c(-c3ccccc3)nc1-2 | inactive
COc1ccc(C(=O)Oc2ccc(/C=N/O)cc2)cc1 | inactive
COc1ccc(NC(=O)C(Cc2ccccc2)n2cccc2)cc1 (configuration not stated) | inactive
COc1cc(/C=C/C(=O)O)cc2c1OCCO2 | inactive
CC(=O)c1cc(O)c2ccccc2c1O | inactive
CCN1CCN(C(=O)Nc2ccc(Cc3ccc(NC(=O)N4CCN(CC)CC4)cc3)cc2)CC1 | inactive
O=C(Cn1c(=O)oc2cc(S(=O)(=O)N3CCCC3)ccc21)N1CCN(c2ccccc2F)CC1 | inactive
CN1CCCN(S(=O)(=O)c2ccc3c(c2)OCCO3)CC1 | inactive
CCOC(=O)N1CCN(C(=S)NC(=O)c2ccc(Br)cc2)CC1 | inactive

SMILES | outcome
O=C(Nc1ccc(Cl)cc1)N1CCCN(Cc2ccccc2F)C1 | inactive
Cc1oc2c(O)c(O)ccc2c(=O)c1-c1ccccc1 | inactive
CCCC(=O)N1CCN(c2ccc(NC(=S)NC(=O)c3cccc(C)c3)cc2)CC1 | inactive
CCN(CC)S(=O)(=O)c1ccc(N2CCOCC2)c(C(=O)O)c1 | inactive
CCCNC(=O)C1CCN(c2ccc(S(=O)(=O)N3CCOCC3)cc2Cl)CC1 | inactive
CCOc1ccc2nc(NC(=O)C3=NNC(=O)CC3)sc2c1 | inactive
Cc1ccccc1Oc1ccc(Oc2ccccc2C)nn1 | inactive
Cc1ccc(NC(=O)CCNC(=O)c2ccccc2)cc1F | inactive
CC(=O)c1cccc(NC(=O)CCC2CCCC2)c1 | inactive
COCC1CCCN(Cc2cn[nH]c2-c2cc3ccccc3o2)C1 (configuration not stated) | inactive
O=C(c1ccc2c3c(cccc13)CC2)C1CCCN(Cc2ncc[nH]2)C1 (configuration not stated) | inactive
COc1ccccc1NC(=O)CSC1CC(=O)N(c2ccc3c(c2)OCO3)C1=O (configuration not stated) | inactive
NS(=O)(=O)c1ccc(CCNS(=O)(=O)c2cccc(C(=O)O)c2)cc1 | inactive
COc1cccc(C(=O)CC(=O)C(=O)Nc2cc(OC)c(OC)c(OC)c2)c1 | inactive
Cc1ccc(/C=C2\SC(=S)N(c3cccnc3)C2=O)o1 | inactive
COc1ccc(OC)c(NC(=O)CSc2nnc3ccc(-c4ccncc4)nn23)c1 | inactive
Cn1c(CN2CCCCC2)nc2cc(NS(=O)(=O)c3ccc(Cl)cc3)ccc21 | inactive
CCOC(=O)C1=C(C)NC(=O)NC1c1ccc(NC(C)=O)cc1 (configuration not stated) | inactive
COC(=O)CNC(=O)c1ccc(=O)oc1 | inactive

SMILES | outcome
CN1CCCN(C(=O)COc2ccc(F)cc2Cl)CC1 | inactive
CN1CCN(c2ccc(C(=O)c3cn(-c4ccc(F)c(Cl)c4)nn3)cc2)CC1 | inactive
CN1CCC(=C2c3ccccc3C=Cc3ccccc32)CC1 | inactive
CCn1c(-c2ccncc2)n[nH]c1=S | inactive
COc1cc(C)c(Cl)cc1S(=O)(=O)n1cnc(C)c1 | inactive
Cn1c(=NC(=O)COc2ccccc2)sc2cccc(F)c21 | inactive
O=[N+]([O-])c1ccc(O)c2ncccc12 | inactive
C#CC(=O)N(c1cccc(OC)c1)C(C(=O)NC1CCCC1)c1cccs1 (configuration not stated) | inactive
CCN(CC)CCSc1nnc2c3ccccc3n(Cc3ccccc3)c2n1 | inactive
C=CCn1c(C)cc(C(=O)CSc2n[nH]c(N)n2)c1C | inactive
O=[N+]([O-])c1ccc(N2CCNCC2)cc1NCc1cccnc1 | inactive
Cc1nc2scc(C)n2c(=O)c1S(=O)(=O)N1CCN(c2cccc(C(F)(F)F)c2)CC1 | inactive
COc1nnc(-c2ccc(N3CCOCC3)c(NC(=O)c3ccc(C)cc3)c2)c2ccccc12 | inactive
CN(C)CCCN(C(=O)c1cc2cc([N+](=O)[O-])ccc2s1)c1nc2cc3c(cc2s1)OCCO3 | inactive
CCSC1=NCN(CCCC(=O)O)CN1 | inactive
COc1cc(C(=O)N/N=C/c2coc3ccccc3c2=O)cc(OC)c1OC | inactive
CC(C)C(c1nnnn1Cc1ccccc1)N(CCCO)Cc1cc2cc3c(cc2[nH]c1=O)OCO3 (configuration not stated) | inactive
CC(C)Cc1nc(N2CCOCC2)c(C#N)c2c1COC(C)(C)C2 | inactive
CCNC(=S)N1CCN(CC)CC1 | inactive
